# Laboratory results reported in PubChem BioAssay AID588334 (Broad Institute, 2011).
# Among all 300,000 compounds or so, about 2,300 (0.77%) were called active.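 The calls were made as follows: active = mean activation of at least 80% with every replicate also reaching 80%; inconclusive = mean reaches 80% but some replicate falls short; inactive = the rest.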 The entries come from a sample that favours actives as a whole.
# Assay: MITF-driven TRPM1 luciferase induction in melanoma cells – cell-based, SK-MEL-5, single point, primary screen (AID 588334);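 also: 0% = neutral control wells and 100% = parthenolide positive control wells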
# Conditions: SK-MEL-5 TRPM1-promoter luciferase, 24 h; at 12.5 µM; hits give high values; % of positive control, neutral wells = 0
row,Compound,activation
1,CC(=O)OC1CCC2C3CCC4=C(CC(F)C(=O)C4)C3CCC12C (stereo not given),0.663% (inactive)
2,O=C1C=C(NS(=O)(=O)c2ccccc2)C(=O)c2ccccc21,-65.5% (inactive)
3,O=C(NCCC(=O)N1O[C@@H]2C=C[C@H]1C2)OCC1c2ccccc2-c2ccccc21,12.3% (inactive)
4,CCCN(C(=O)CSc1nnc(N)s1)c1c(N)n(Cc2ccccc2)c(=O)[nH]c1=O,-11.7% (inactive)
5,COc1ccc2[nH]c3c(c2c1)CCN1C(=O)C(CC(=O)NCc2cccc(C(F)(F)F)c2)C[C@H](C(=O)N2CCOCC2)[C@@]31C (stereo not given in full),2.71% (inactive)
6,COc1ccc(NC(=O)Nc2ccc3nsnc3c2)cc1,92.9% (active)
7,COc1ccc(-c2nnc(SCc3cccnc3)o2)cc1,72% (inactive)
8,CCOC(=O)C(C)n1cnc2sc(C)c(C)c2c1=O (stereo not given),2.04% (inactive)
9,O=c1ccn([C@@H]2O[C@H](CNS(=O)(=O)c3cc4ccccc4s3)[C@@H](O)[C@H]2O)c(=O)[nH]1,-4.34% (inactive)
10,O=C1CC(c2ccccc2)C(=O)N2C(=O)CC(c3ccccc3)C(=O)N12 (stereo not given),1.12% (inactive)
11,CC(=O)Nc1ccc(-c2csc(NC=C3C(=O)OC(C)(C)OC3=O)n2)cc1,8.13% (inactive)
12,Cc1ccc2nc(N3C(=O)C(O)=C(C(=O)c4ccco4)C3c3cccc(O)c3)sc2c1 (stereo not given),10% (inactive)
13,Cc1cccc(NC(=O)Nc2cccc(Oc3c(F)c(F)c(F)c(F)c3F)c2)c1,16.2% (inactive)
14,COc1ccc(-c2nc3cc(C)ccn3c2NC2CCCCC2)cc1SC1CCCCC1,7.59% (inactive)
15,Cc1cc(NC(=O)C(C)SCC(=O)Nc2cccc(S(=O)(=O)N3CCCCCC3)c2)no1 (stereo not given),-15.9% (inactive)
16,c1cnc(Nc2nc(-c3ccc4ccccc4c3)cs2)nc1,103% (active)
17,COc1ccccc1N(CC(=O)Nc1c(C)n(C)n(-c2ccccc2)c1=O)S(=O)(=O)c1ccccc1,-1.77% (inactive)
18,O=C(O)c1ccc(Cn2cnc3c(=S)nc[nH]c32)cc1,6.13% (inactive)
19,Cc1occc1C(=O)NNC(=S)NCC(C)C,-2.13% (inactive)
20,COc1cc2c(cc1CNC[C@H]1O[C@@H](n3cnc(C(N)=O)n3)[C@H](O)[C@@H]1O)OCO2,-7.21% (inactive)
21,CC(C(=O)N1CCc2ccccc21)N(C)CC(=O)Nc1ccc(F)cc1 (stereo not given),13.5% (inactive)
22,Cc1ccc(-c2noc(C3CCCN(C(=O)c4cccc(Cl)c4)C3)n2)o1 (stereo not given),102% (active)
23,COc1cc(NC(=O)c2[nH]cnc2C(N)=O)cc(C(=O)Nc2cccc(C(F)(F)F)c2)c1,-88.9% (inactive)

row,Compound,activation
1,CC(C)(C)c1ccc(/C=C/C(=O)Nc2ncccn2)cc1,118% (active)
2,FC(F)(F)c1cccc(Nc2ncnc3ccccc23)c1,0.633% (inactive)
3,Cc1ccc(-c2cc(C(=O)N3CCc4ccccc4C3)no2)cc1,-5% (inactive)
4,COc1cc(/C=C2\Oc3ccc(C#Cc4ccc(O)cc4)cc3C2=O)cc(OC)c1,-73.4% (inactive)
5,COc1ccc(Cn2cc(CN3CCS(=O)(=O)N(Cc4ccc(-c5cccc(Cl)c5)cc4)C(C)C3=O)nn2)cc1 (stereo not given),0.982% (inactive)
6,COc1ccc(CNC(=O)C[C@H]2C[C@H](C(=O)N3CCOCC3)[C@@]3(CCC4CCCC4)c4[nH]c5ccc(Cl)cc5c4CCN3C2=O)cc1OC,-70.8% (inactive)
7,COc1cccc(-c2noc(C3CCCN(C(=O)c4ccc(F)cc4)C3)n2)c1 (stereo not given),-11.5% (inactive)
8,CCOc1ccc(/C=C(/C#N)c2nnc(N3CCOCC3)n2-c2ccccc2)cc1OC,-2.3% (inactive)
9,CCOC(=O)c1nc(Nc2ccc(C(=O)OC)cc2)c2ccccc2n1,8.95% (inactive)
10,Cc1ccn(-c2cccc(-n3ccc(C)n3)n2)n1,119% (active)
11,CC(C)(C)C(=O)c1cnc(Nc2ccccc2)s1,124% (active)
12,COc1cccc(CC(=NO)c2cccc(OC)c2)c1,1.7% (inactive)
13,Cc1ccc(C(=O)CNc2ccc(F)cc2)cc1,-0.394% (inactive)
14,Cc1ccc(CSc2nnc(-c3cnccn3)n2C)cc1,12.1% (inactive)
15,O=C1CC(c2ccccc2)=NN1c1ccc([N+](=O)[O-])cc1,29.1% (inactive)
16,CCCN1CCN(C(=O)Cn2ncc3ccccc32)CC1,-0.935% (inactive)
17,COc1ccc(C(=O)NC2=NCCS2)c(OC)c1,33.9% (inactive)
18,Cc1cc(C(=O)N/N=C\C(Br)=C\c2ccccc2)c(C)o1,15.4% (inactive)
19,Cc1nc2cc(NC(=O)Nc3cccc(F)c3)ccc2n1C,12.9% (inactive)
20,Cc1ccccc1OCC(=O)Nc1ccc(N2CCN(C(=O)C(C)C)CC2)c(Cl)c1,-59.2% (inactive)
21,COc1ccc(N=Nc2ccc(O)c(P(=O)(c3ccccc3)c3ccccc3)c2)cc1,5.85% (inactive)
22,COc1cc(OC)cc(-c2cc3ccc(F)cc3cn2)c1,111% (active)
23,COc1ccc(Nc2ccc3ccccc3c2)cc1,101% (active)

row,Compound,activation
1,CS(=O)(=O)N1CCc2cc(C(=O)Nc3ccccc3Br)ccc21,85.3% (active)
2,Cc1ccnc(NC(=O)c2ccc(NC(=O)c3ccco3)cc2)c1,109% (active)
3,O=C(Cc1nc2ccccc2[nH]c1=O)c1ccc(Cl)cc1,50.8% (inactive)
4,Cc1cccnc1CC(C)NC(=O)c1cc(COc2cncc(Cl)c2)on1 (stereo not given),51.4% (inactive)
5,O=C(Cc1ccc(Cl)cc1)c1ccccc1,89.3% (active)
6,O=C(Nc1ccc(O)cc1)c1ccc(NC(=O)c2ccco2)cc1,30.3% (inactive)
7,O=C(/C=C/c1ccc(Cl)cc1)Nc1ccc(S(=O)(=O)Nc2ncccn2)cc1,-11.3% (inactive)
8,COCCNC(=O)Cn1cc(C(=O)c2cccs2)c2ccccc21,7.95% (inactive)
9,Oc1cccc(/C=N/Nc2ccc(Cl)nn2)c1O,-6.43% (inactive)
10,O=C(c1cccc(S(=O)(=O)N2CCCCCC2)c1)N1CCN(Cc2ccccc2)CC1,4.94% (inactive)
11,Cc1ccccc1C(=O)Nc1ccccc1Sc1ccccc1,-5.99% (inactive)
12,Cn1c(-c2ccc(C(F)(F)F)cc2)cc2onc(-c3ccccc3)c2c1=O,126% (active)
13,COc1ccc(CN2CCN(C(=O)c3cc(C4CC4)nn3-c3ccccc3)CC2)cc1F,-1.05% (inactive)
14,C/C(CC(=O)Nc1cccc(F)c1)=N\NC(=O)C(=O)NC1CCCCC1,-5.94% (inactive)
15,CCOc1ccc(Cn2nnc(C(=O)NCc3ccccc3)c2N)cc1,0.298% (inactive)
16,CC(=O)c1sc(NC(=O)CCCOc2ccccc2C)nc1C,-1.04% (inactive)
17,Cc1ccc(C(=O)NC(=S)Nc2ccccc2C)cc1,51.8% (inactive)
18,CC(C)n1cnc2c(NCc3ccccc3)cc(OCC3CCN(C)CC3)cc21,-31% (inactive)
19,O=C(CN1CCN(c2ccccn2)CC1)N1CCc2ccccc21,19.8% (inactive)
20,O=C(Nc1nc(-c2ccc(-c3ccccc3)cc2)cs1)c1cnccn1,1.68% (inactive)
21,Cc1sc(NC(=O)c2ccc3ncsc3c2)c(C(N)=O)c1C,103% (active)
22,O=C(N[C@H]1C/C=C\C(c2cccc(F)c2)N(Cc2ccccc2)C(=O)C1)OCC1c2ccccc2-c2ccccc21 (stereo not given in full),20.8% (inactive)
23,COc1cc(NC(=O)COC(=O)c2cc(S(=O)(=O)N3CCOCC3)ccc2F)cc(OC)c1,1.31% (inactive)

row,Compound,activation
1,COc1ccc(-c2noc(CCCC(=O)NC3CCCC3)n2)cc1OC,4.98% (inactive)
2,CC/C(=C\c1ccc(Cl)cc1)c1ccncc1,-3.21% (inactive)
3,O=C(CC1Sc2ccccc2NC1=O)NNc1ccc(Cl)c(Cl)c1 (stereo not given),9.23% (inactive)
4,COc1ccc(CC(=O)NC(C)c2ccc(Cl)c(Cl)c2)cc1S(=O)(=O)N1CCOCC1 (stereo not given),6.68% (inactive)
5,CC(C)Cc1cc(C(=O)Nc2cc(Br)ccc2O)no1,42.2% (inactive)
6,COc1ccc(CCC(=O)Nc2ccc(Cl)c(S(=O)(=O)N3CCOCC3)c2)cc1OC,-5.06% (inactive)
7,COc1ccc([C@H]2CC(=O)C=C(/C=C/c3ccccc3)C2)cc1,84.7% (active)
8,CCc1ccc(NC(=O)Cn2ncn3c(cc4ccccc43)c2=O)cc1,-8.34% (inactive)
9,CCNC(=O)N(CC)C[C@H]1N[C@@](CC)(C(=O)OC)[C@H]2C(=O)N(Cc3ccccc3)C(=O)[C@@H]12,0.033% (inactive)
10,CCOc1cc(C(=O)N(Cc2ccccc2)c2ccc(C)cc2)ccc1OCC(=O)N1CCOCC1,-10.1% (inactive)
11,CN(C)C(=O)CCc1ccc2c3c([nH]c2c1)[C@]1(CCc2ccccc2)[C@@H](C(=O)N2CCCCC2)C[C@H](CC(=O)NCCC2=CCCCC2)C(=O)N1CC3,-16.1% (inactive)
12,COc1ccc(C(=O)NC2CCN(C(=S)Nc3ccccc3)CC2)cc1,-0.484% (inactive)
13,O=C(NCCC1=CCCCC1)c1ccc(Cl)c([N+](=O)[O-])c1,31.3% (inactive)
14,Cc1ccc(N/C=C/C(=O)c2ccccc2)cc1C,-1.56% (inactive)
15,Cc1c(NS(=O)(=O)c2cccc(C(=O)Nc3ccc(SC(F)F)cc3)c2)c(=O)n(-c2ccccc2)n1C,-11% (inactive)
16,C=CCNC(=O)/C=C/c1ccc(C(C)C)cc1,89.4% (active)
17,COC(=O)c1ccc(NC(=O)Nc2ccc(C)cc2)cc1,25.4% (inactive)
18,COc1ccc(CNC(=O)COC(=O)C2=Cc3ccccc3OC2)cc1,-1.47% (inactive)
19,COc1ccc(C2=Nn3c(nnc3-c3ccccc3OC)SC2)cc1OC1CCCC1,-62.2% (inactive)
20,CSc1ccccc1OCc1cc(C(=O)N2C[C@H]3CC[C@H]2C3)no1,91.7% (active)
21,C/C(=C\C(=O)c1cccnc1)Nc1ccc(C)c(C)c1,104% (active)
